Screening data (PubChem BioAssay)
G9a inh = G9a (human) methyltransferase inhibition; Potency, µM (titrated, usually from 102 µM), hits mostly inhibitors; AID 504332; actives 8.8% (n = 350,000); G9a H3K9 monomethylation, AlphaScreen, 2 h; also: nearly all actives have a fitted effect of over 75% in size
Target sequence (Q96KQ7 913-1193 limits assumed): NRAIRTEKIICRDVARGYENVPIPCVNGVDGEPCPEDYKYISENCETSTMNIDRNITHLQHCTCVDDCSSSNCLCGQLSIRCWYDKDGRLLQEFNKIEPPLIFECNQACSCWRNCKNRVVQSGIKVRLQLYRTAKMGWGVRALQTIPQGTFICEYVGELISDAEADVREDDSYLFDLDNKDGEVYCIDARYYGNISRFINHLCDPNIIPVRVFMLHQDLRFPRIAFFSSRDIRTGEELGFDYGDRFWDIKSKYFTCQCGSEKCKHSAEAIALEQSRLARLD
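AlphaScreen read-out: biotin-H3K9 peptide (500 nM) methylation by 20 nM enzyme with 20 uM SAM, 2 h at room temperature after 15 min compound preincubation; anti-monomethyl H3K9 antibody plus donor/acceptor beads, 10 min dark.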
BAZ2B inh = blocks human BAZ2B | Q9UIF8 | AlphaScreen BAZ2B-H3K14Ac peptide displacement | actives 4.4% (n = 360,000) | Potency, µM (highest dose often 114 µM), actives largely listed as inhibitors; also: nearly all actives have a fitted effect of over 60% in size
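BAZ2B (50 nM) with biotin-H3(5-23)K14Ac peptide (50 nM) in PBS pH 7.4, 0.01% Tween-20, preformed 30 min, then compound 30 min at room temperature; top concentration 110uM. AlphaScreen streptavidin donor/nickel chelate acceptor beads (10 ug/mL final), 20 min dark, signal read.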
TDP1 inh = TDP1 (human) enzyme inhibition; Potency, µM (doses to about 130 µM), usual class: inhibitors; Q9NUW8; recombinant TDP1, AlphaScreen DNA substrate cleavage; actives 0.28% (n = 350,000); also: nearly all actives have a fitted effect of over 40% in size
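AlphaScreen read-out: signal falls as enzyme removes the 3' tyrosine-FITC from a 5'-biotinylated DNA oligo (15 nM, 5 min, RT). Enzyme was E. coli-made recombinant Tdp1 at 1 nM, exposed to compound for 15 min beforehand; beads 10 ug/ml, 10 min.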
HP1b binding inh = HP1-beta chromodomain-methylated histone interaction inhibition; P83916; AlphaScreen HP1-beta / biotin-H3K9me3 peptide binding; Potency, µM (series often up to 114 µM), most hits filed as inhibitors; actives 0.56% (n = 390,000); also: nearly all actives have a fitted effect of over 70% in size
Target sequence (P83916 whole entry, looked up): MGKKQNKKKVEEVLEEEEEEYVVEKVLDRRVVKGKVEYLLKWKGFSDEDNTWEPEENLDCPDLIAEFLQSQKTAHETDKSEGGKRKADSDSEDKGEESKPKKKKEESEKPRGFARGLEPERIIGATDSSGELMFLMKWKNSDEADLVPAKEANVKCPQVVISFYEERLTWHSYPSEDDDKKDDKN
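HP1-beta protein (50 nM final) preincubated 30 min at room temperature with biotinylated H3(1-18)K9me3 peptide (50 nM) in PBS pH 7.4, 0.01% Tween-20, then compound added for 30 min. AlphaScreen streptavidin donor/nickel chelate acceptor beads (10 ug/mL final), 30 min dark, luminescence read.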
Sfp PPTase inh = blocks B. subtilis Sfp PPTase activity; actives 3.5% (n = 310,000); Q9F4F7; Biochemical Sfp PPTase activity, qHTS; Potency, µM, hits mostly inhibitors;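 also: the enzyme is Sfp with the accession as filed and its product quenches rhodamine fluorescence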
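Sfp 15 nM + cpd, 15 min RT; start w/ rhodamine-CoA 5 uM, BHQ-2-YbbR 12.5 uM (final); 50 mM Hepes pH 7.6, 10 mM MgCl2, 0.01% NP-40, 0.01% BSA; read 525/598 nm at 0 and 30 min.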
JMJD2A Tudor inh = inhibitors of human JMJD2A Tudor domain | AlphaScreen JMJD2A-Tudor / H3K4me3 peptide binding | Potency, µM (titrated, usually from 114 µM), hits mostly inhibitors | actives 4.4% (n = 390,000); also: nearly all actives have a fitted effect of over 50% in size
Numbers stand for hits; - = inactive; ? = inconclusive; . = not tested or not shown; [ ] = remark or other dose. The list is not random: actives were taken first. Their share in the collection is about 12%. Calls follow the shape of the dose curve; as a rule, active = well fitted curve in the direction sought with a large enough effect; inconclusive = small, poorly fitted or top-dose-only effect, or another doubt; inactive = no such curve, though single readings can be large; an effect the other way counts as inactive or inconclusive.

SMILES | G9a inh | BAZ2B inh | TDP1 inh | HP1b binding inh | Sfp PPTase inh | JMJD2A Tudor inh
C=CCSc1nc(-c2ccccc2)c2cc(Cl)ccc2n1 | - | - | - | - | - | -
O=C(O)c1cc(O)c2c(c1)[C@@H]([C@H]1c3cc(C(=O)O)cc(O)c3C(=O)c3c(O[C@@H]4O[C@H](CO)[C@@H](O)[C@H](O)[C@H]4O)cccc31)c1cccc(OC3O[C@H](CO)[C@@H](O)[C@H](O)[C@H]3O)c1C2=O (stereo partly specified) | 1.3µM | 0.79µM | . | - | . | 0.32µM
CCOCCCNC(=O)c1cc(Sc2cccc(Cl)c2)nc2ccccc12 | - | - | - | - | . | -
C=CCn1c(O)c(N=Nc2ccccc2O)c2ccccc21 | -[2.33 µM] | ? | - | - | . | ?
Cc1nnc(SCC(=O)Nc2cccc(C(F)(F)F)c2)n1Cc1ccco1 | - | - | - | - | 39.8µM | ?
COc1cc(C)ccc1OCCOCCOc1ccccc1[N+](=O)[O-] | - | - | - | - | - | -
S=C(NCCCN1CCOCC1)N1CCN(c2cccc(Cl)c2)CC1 | 31.6µM | - | . | - | ? | -
Cc1ccc(C(=O)N/C(=C/c2ccc(Cl)cc2)C(=O)NCC2CCCO2)cc1 (stereo unspecified) | - | - | - | - | - | -
COCCN(CCOC)S(=O)(=O)c1ccc(C(=O)Nc2sc3c(c2C(N)=O)CCCCC3)cc1 | 35µM | - | - | ? | 50µM | -
CC(=O)c1ccc(NC(=O)CCNC(=O)c2ccccc2Cl)cc1 | - | - | - | - | - | -
COc1ccc(C2CC(c3c(O)n(C4CCCCC4)c(=O)[nH]c3=O)=Nc3ccccc3S2)cc1 (stereo unspecified) | - | - | - | - | . | -
O=C(c1ccncc1)N1CCN(S(=O)(=O)c2ccccc2Br)CC1 | - | - | - | - | . | -
CC1=CC(C)C(C(=O)O)C(C(=O)O)C1 (stereo unspecified) | ? | - | - | - | - | -
CCCCc1nc2c(c3c1C[C@H](C)OC3)CN(S(=O)(=O)c1ccccc1C(=O)OC)CC2 | . | . | -[21 µM] | . | - | .
O=c1c2ccccc2nnn1CSc1nnc2sc3ccccc3n12 | 7.1µM | - | - | . | - | .
Oc1ccccc1C1NN=C(c2ccccc2)S1 (stereo unspecified) | . | 18µM | . | - | - | -
COc1ccc(CCC(C)NCc2cc(OC)cc(OC)c2)cc1 (stereo unspecified) | - | ? | - | - | - | -
NC(C(=O)O)[C@@H]1CC(Cl)=NO1 (stereo partly specified) | -[2.33 µM] | . | - | . | - | .
N#Cc1ccc(C(=O)CN2CCN(c3ccccc3)CC2)cc1 | 28.2µM | - | . | - | - | -
CCN1CCN(c2ccc(S(=O)(=O)N3CCCCC3)cc2NC(=O)c2ccc(C)c(C)c2)CC1 | . | . | . | - | . | ?
CCOc1ccc(CNC(=O)C2CCN(S(=O)(=O)c3cn(C)cn3)CC2)cc1OC | ? | - | - | - | . | -
CCCCC(=O)NC(=S)NNC(=O)CC#N | ? | - | - | - | 10µM | 18µM
CC(C)(C)OC(=O)N1CCN(C(=O)c2[nH]cnc2C(=O)NCC(=O)OCc2ccccc2)CC1 | 71µM | - | . | - | - | -
CC(=O)N1CCN(c2ccccc2NC(=O)COc2ccccc2C)CC1 | - | - | - | - | - | -
O=C(Nc1ccc(Cc2ccncc2)cc1)c1cccc([N+](=O)[O-])c1 | ? | ? | - | - | ? | -
SMILES | G9a inh | BAZ2B inh | TDP1 inh | HP1b binding inh | Sfp PPTase inh | JMJD2A Tudor inh
N#C/C(=C\c1ccco1)C(=O)NCc1ccccc1 | - | - | - | - | - | -
Oc1ccc([C@@H]2CNCCc3c2cc(O)c(O)c3Cl)cc1 | . | . | - | . | 56µM | .
COc1ccc(CNc2nc(=S)[nH]c3cc(OC)c(OC)cc23)cc1 | 10µM | ? | . | - | - | ?
O=C(Oc1cccc(NC2=NS(=O)(=O)c3ccccc32)c1)c1cccnc1 | . | - | - | - | - | -
C=CCc1cc(/C=C/c2nc(O)c([N+](=O)[O-])c(=O)[nH]2)cc(OC)c1O | 50µM | ? | ? | - | - | -
CCOC(=O)C1CCN(Cc2ccc(O)c(OC)c2)CC1 | 32µM | ? | - | ? | - | 3.2µM
CCCN(CCC)C1=CC(=[N+]2CCCC2)CC(C)(C)C1 | 1.8µM | - | - | - | - | ?
Cc1ccc(-c2nc(CN3CCCCC3c3cccc(F)c3)c(C)o2)o1 (stereo unspecified) | 40µM | - | - | - | - | ?
OC1CCCN(CC(O)c2ccccc2)C1 (stereo unspecified) | 3.2µM | 50µM | - | - | ? | 40µM
